This passage reports PBM binding z-score results from the supplement of paper PMC6555819.

Common to all, as to assay: PBM binding z-score (relative to random genomic background probes); higher = stronger binding; sequences stand for … in GC…GCGATTGACAGCGTAGAATGAAGG
Test [1] has as its system FXR:RXRa (NR concentration 270 nM, RXRa partner concentration 90 nM). A digest of the protocol:
(§1)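 Scanned fluorescence from custom Agilent 4×180K protein-binding microarrays was regression-normalized. Binding z-scores use random background probes as reference. Ligand-free nuclear receptor dimers were incubated on the arrays for 1 h and detected with antibodies against each partner (one per run).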

The subject of test [2] is LXRa:RXRa (NR concentration 270 nM, RXRa partner concentration 90 nM). A digest of the protocol: as §1
Test [3] concerns LXRa homodimer (NR concentration 270 nM). A digest of the protocol: as §1
Test [4] relates to LXRb:RXRa (NR concentration 270 nM, RXRa partner concentration 90 nM). A digest of the protocol:
as §1

Test [5] deals with LXRb homodimer (NR concentration 270 nM). A digest of the protocol:
as §1

In test [6] the test system is PPARa:RXRa (NR concentration 270 nM, RXRa partner concentration 90 nM). A digest of the protocol: as §1
Test [7] deals with PPARg:RXRa (NR concentration 180 nM, RXRa partner concentration 90 nM). A digest of the protocol: as §1
Test [8] has as its system PPARg:RXRa 270nM:90nM, anti-RXR (NR concentration 270 nM, RXRa partner concentration 90 nM). A digest of the protocol:
as §1

The test system of test [9] is PPARg:RXRa 30nM:10nM, anti-RXR (NR concentration 30 nM, RXRa partner concentration 10 nM). A digest of the protocol: as §1
The subject of test [10] is PPARg:RXRa 90nM:30nM, anti-RXR (NR concentration 90 nM, RXRa partner concentration 30 nM). A digest of the protocol:
as §1

For test [11], the system named is PPARg:RXRa DBDmut IVT, anti-RXR (DBD mutation: RXRa K156A/R161A, NR concentration 270 nM, RXRa partner concentration 90 nM). A digest of the protocol:
as §1

For test [12], the system named is PPARg:RXRa IVT, anti-PPARg (NR concentration 270 nM, RXRa partner concentration 90 nM). A digest of the protocol:
as §1

Test [13] concerns PPARg DBDmut:RXRa IVT, anti-PPARg (DBD mutation: PPARg1 K132A/R137A, NR concentration 270 nM, RXRa partner concentration 90 nM). A digest of the protocol: as §1
Test [14] concerns PPARg DBDmut IVT, anti-PPARg (DBD mutation: PPARg1 K132A/R137A, NR concentration 270 nM). A digest of the protocol:
as §1

Test [15] concerns PPARg homodimer (NR concentration 180 nM). A digest of the protocol: as §1
Test [16] deals with PXR:RXRa (NR concentration 270 nM, RXRa partner concentration 90 nM). A digest of the protocol:
as §1

Test [17] relates to PXR homodimer (NR concentration 270 nM). A digest of the protocol: as §1
Test [18] concerns RARa:RXR (NR concentration 270 nM, RXRa partner concentration 90 nM). A digest of the protocol:
as §1

Test [19] deals with RARa homodimer (NR concentration 270 nM). A digest of the protocol:
as §1

Test [20] concerns RARb:RXRa (NR concentration 270 nM, RXRa partner concentration 90 nM). A digest of the protocol:
as §1

As for CAAACTAGGTCAAAGGTAAAAGTCGAGCCAACCA, the PBM binding z-score in test [1] was determined as 5.4; in test [2] it was 4.12; in test [3], 0.676; in test [4], 3.51; in [5] it was 0.646; in test [6], 6.67. Further, the PBM binding z-score in test [7] was 13; in test [8] it was 10.3; in test [9], 12.5; in test [10], 12.1; in test [11], 8.99; in test [12], 9.08. Moreover, the PBM binding z-score is 2.75 in test [13]; 1.05 in [14]; 2.75 in [15]; 3.48 in test [16]; -0.123 in [17]; 5.33 in [18]. Also, the PBM binding z-score in test [19] is 0.696; in [20], 4.21.
With CCTTACGGGTCACTGACAGGTTACAGCATTTGGA, the PBM binding z-score was 5.61 in [1]; 3.93 in test [2]; 0.335 in test [3]; 3.43 in test [4]; -0.275 in test [5]; 5.01 in test [6]. The PBM binding z-score was determined as 4.41 in [7]; 4.6 in [8]; 1.49 in test [9]; 3.28 in test [10]; 3.39 in [11]; 4.02 in test [12]. In addition, the PBM binding z-score in test [13] is 0.114; in [14], -0.264; in test [15] it was 2.85; in test [16], 3.59; in test [17] it was 0.0317; in test [18], 4.5. The PBM binding z-score in test [19] is 0.367; in [20], 4.06.
With TAGCCTAGGTCAGATCGGGCTAGTATACGCTATA, the PBM binding z-score in [1] was 1.81; in test [2] it was 1.03; in [3], -0.52; in test [4] it was 0.639; in test [5], -0.577; in [6] it was 1.73. Also, the PBM binding z-score in test [7] was 0.628; in [8], 0.874; in test [9] it was -0.237; in test [10], 0.393; in [11], 0.118; in [12], 1.07. Moreover, the PBM binding z-score in test [13] is -0.407; in [14] it was -0.708; in [15], 0.037; in [16], 0.63; in test [17] it was -0.428; in test [18] it was 1.5. The results for the PBM binding z-score in test [19] and in test [20] were -0.679 and 2.78, respectively.
In the case of CCTACTGGGCCATCAGTTCATTGATATCAACGTT, the PBM binding z-score in test [1] is 0.0577; in [2] it was -0.0476; in test [3] it was 0.218; in [4] it was 0.257; in test [5], -0.567; in test [6] it was 1.11. The PBM binding z-score in test [7] was 1.34; in [8] it was 2.19; in [9], 0.638; in test [10], 1.48; in test [11] it was 4.11; in test [12] it was 3.98. The PBM binding z-score in test [13] worked out at 0.61; in test [14], 0.651; in [15] it was 0.245; in test [16], 1.18; in test [17] it was 2.78; in test [18], 0.106. The PBM binding z-score in test [19] amounted to 0.0148; in test [20], 0.462.
CTACCAAGGTGAACTAGGTCGTTGATTACTATTC: the PBM binding z-score was 1.2 in test [1]; 1 in test [2]; 0.238 in test [3]; 1.61 in test [4]; -0.516 in [5]; 2.59 in [6]. Besides, the PBM binding z-score worked out at 1.12 in test [7]; 1.6 in test [8]; 0.168 in test [9]; 1.05 in test [10]; 3.53 in [11]; 3.8 in test [12]. Moreover, the PBM binding z-score in [13] stood at 0.391; in test [14] it was 0.182; in test [15] it was 0.824; in [16], 1.4; in test [17], 0.424; in test [18] it was 1.61. For the same sequence, the figures for the PBM binding z-score in [19] and in test [20] were 0.0789 and 1.97, respectively.
With AAACCAAGGTGATCGTGAGGTCGTTGATACTAAC, the PBM binding z-score in test [1] was 1.87; in test [2], 1.29; in [3] it was 0.284; in test [4], 1.13; in test [5], -0.456; in test [6], 1.54. The PBM binding z-score in [7] is 0.386; in test [8], 0.544; in test [9], -0.322; in test [10], 0.389; in [11], 0.846; in test [12], 1.19. In addition, the PBM binding z-score in test [13] worked out at 0.252; in test [14], 0.247; in test [15], 0.649; in test [16], 3.05; in [17], 1.5; in test [18], 2.16. Further, the figures for the PBM binding z-score in test [19] and in test [20] were -0.27 and 1.24, respectively.
Take TCGCCTAGGTCATTGGGCCAGTATAGTACGCATC: the PBM binding z-score in [1] is 4.27; in test [2] it was 2.83; in [3], 0.548; in test [4], 2.4; in test [5], -0.239; in test [6], 3.61. In addition, the PBM binding z-score is 3.1 in test [7]; 3.57 in test [8]; 2.21 in test [9]; 2.73 in [10]; 3.09 in test [11]; 3.38 in [12]. The PBM binding z-score is -0.283 in test [13]; -0.432 in test [14]; 1.52 in [15]; 1.74 in test [16]; 0.00603 in test [17]; 2.24 in test [18]. In addition, the PBM binding z-score in [19] was -0.44; in test [20], 3.66.
